Reference: ChEMBL document CHEMBL3433997, “St. Jude Leishmania screening dataset” (2016)

What was measured:
Assay type in all cases: functional
[1] = target: Solute carrier family 2, facilitated glucose transporter member 1 (Homo sapiens) (UniProt P11166); assay: ST_JUDE_LEISH: Cytotoxicity at 2uM final concentration against transgenic Leishmania Mexicana promastigotes LmGLUT1 that are glucose transport deficient and complemented with the human glucose transporter GLUT1. Activity is measured by DNA content using SYBR green in vitro
[2] = target: Hexose transporter 1 (Plasmodium falciparum) (UniProt O97467); assay: ST_JUDE_LEISH: Cytotoxicity at 2uM final concentration against transgenic Leishmania Mexicana promastigotes LmPfHT that are glucose transport deficient and complemented with the Plasmodium falciparum hexose transporter. Activity is measured by DNA content using SYBR green in vitro
[3] = target: Glucose transporter (Leishmania mexicana) (UniProt O61059); assay: ST_JUDE_LEISH: Cytotoxicity at 2uM final concentration against transgenic Leishmania Mexicana promastigotes LmGT2 that are glucose transport deficient and complemented with the L. Mexicana glucose transporter 2. Activity is measured by DNA content using SYBR green in vitro

Sequence of Solute carrier family 2, facilitated glucose transporter member 1 (Homo sapiens) (P11166 whole entry): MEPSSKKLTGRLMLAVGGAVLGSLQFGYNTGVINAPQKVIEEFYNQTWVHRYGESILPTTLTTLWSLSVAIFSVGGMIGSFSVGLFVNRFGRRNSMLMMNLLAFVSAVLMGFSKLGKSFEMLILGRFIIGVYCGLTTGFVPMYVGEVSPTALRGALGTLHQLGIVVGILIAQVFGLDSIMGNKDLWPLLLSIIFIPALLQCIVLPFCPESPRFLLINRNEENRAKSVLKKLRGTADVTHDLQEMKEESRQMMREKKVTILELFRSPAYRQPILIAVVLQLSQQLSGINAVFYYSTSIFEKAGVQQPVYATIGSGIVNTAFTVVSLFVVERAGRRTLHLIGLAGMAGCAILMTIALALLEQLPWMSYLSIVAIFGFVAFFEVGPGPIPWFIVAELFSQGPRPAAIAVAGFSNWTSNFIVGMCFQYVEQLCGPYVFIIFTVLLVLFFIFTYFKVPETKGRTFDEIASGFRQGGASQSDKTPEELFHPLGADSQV

Row | SMILES | inhibition [1] | inhibition [2] | inhibition [3]
1 | COc1ccc2nccc([C@@H](O)CN3CCC(NC(=O)c4ccc5cc[nH]c5c4)CC3)c2c1 | 4.43% | 4.82% | 1.32%
2 | O=c1cc(NCCCNCc2ccc(Cl)c(Cl)c2)[nH]c2ccc(Oc3ccccc3)cc12 | -1.41% | -1.42% | -0.72%
3 | CC(C)N1CCC(N(Cc2ccc(-c3ccc(C(F)(F)F)cc3)cc2)C(=O)Cn2c(SCc3cccc(F)c3F)nc(=O)c3ccccc32)CC1 | 6.03% | 4.99% | 4.15%
4 | CCOP(=O)(OCC)c1ccc(OC)c(-c2ccc[nH]2)c1 | 4.52% | 2.22% | 1.77%
5 | CN(C)CCCN1CCN(Cc2ccc(-c3ccc(-c4nc5ccccc5[nH]4)s3)cc2)CC1 | 11.2% | 8.38% | 12.1%
6 | Cc1ccc(OCCCCON2C(=N)N=C(N)NC2(C)C)cc1C | 1.02% | 1% | 0.54%
7 | COc1ccc2nccc([C@@H](O)CN3CCC(NCc4cc5cccc(OCc6ccccc6)c5[nH]4)CC3)c2c1 | 1.7% | 0.05% | 2.01%
8 | O=C(c1cccc(-c2cccc(-c3nc4ccccc4[nH]3)c2)c1)N1CCCCC1CN1CCC(O)C1 (stereo unspecified) | 0.33% | 0.78% | 0.03%
9 | CC1(C)N=C(N)N=C(N)N1c1cc(Cl)c(Cl)c(Cl)c1 | 1.4% | 0.23% | 2.36%
10 | Cc1ccc(Nc2nc(C)cc(NCc3ccc(-n4ccnc4)cc3)n2)cc1 | 5.83% | 10.8% | 10.4%
11 | O=c1[nH]ccc2nc(N[C@@H]3CCCNC3)nc(Nc3ccc(S(=O)(=O)N4CCOCC4)cc3)c12 | 0.92% | 2.1% | -0.68%
12 | O=c1[nH]ccc2nc(N[C@@H]3CCNC3)nc(Nc3cc(Cl)cc(Cl)c3)c12 | 7.56% | 8.18% | 9.4%
13 | COc1ccccc1N1CCN(CCCCNC(=O)c2ccc(NC(=O)c3cc4ccccc4o3)cc2)CC1 | 1.4% | 1.36% | 0.06%
14 | N#CCCN1CCN(Cc2cccc(-c3ccc(-c4nc5ccccc5[nH]4)cc3)c2)CC1 | 2.32% | 3.22% | 0.84%
15 | c1ccc(COc2ccc(Nc3ncnc4cnc(-c5ccc(CN6CCCCC6)o5)cc34)cc2)cc1 | 1.44% | 1.73% | 2.99%
16 | COc1ccc(NC(=O)[C@H](CC(C)C)Nc2cc(C)nc(NCCc3ccc(F)cc3)n2)cc1 | 5.65% | 4.09% | 3.65%

Row | SMILES | inhibition [1] | inhibition [2] | inhibition [3]
17 | COc1ccc(C=NNc2nc3ccccc3[nH]2)cc1O | -3.31% | -1.02% | 1.86%
18 | OC1CCC(Nc2ccc3ncc(-c4ccc(Cl)cc4)n3n2)CC1 (stereo unspecified) | 8.13% | 3.98% | 4.08%
19 | O=C(NC1CCC(N2CCN(c3cccc(C(F)(F)F)c3)CC2)CC1)c1cc2ccccc2[nH]1 (stereo unspecified) | 8.24% | 6.44% | 5.57%
20 | COc1ccc(CCNCCCCCCNCCc2cccc([N+](=O)[O-])c2)cc1OC | 0.45% | 1.78% | 3.28%
21 | Cc1cccc(C)c1OC(=O)C(C)C(O)C1(Sc2ccccc2)CCN(C)CC1 (stereo unspecified) | 5.2% | 3.78% | 3.85%
22 | Cc1c(CNCCCNc2nc3ccccc3[nH]2)[nH]c2cc(Cl)cc(Cl)c12 | 25.5% | 49.4% | 41.6%
23 | CN1CCN(c2cc3c(cc2Cl)CCN3C(=O)Cc2ccc(NC(=O)Nc3cccc4ccccc34)cc2)CC1 | 0.87% | 1.55% | -1.64%
24 | CCN(CCCN1CCCCC1)c1cc(C)nc(Nc2ccc(C)c(F)c2)n1 | 5.07% | 5.06% | 6.2%
25 | CC[C@H](NC(=O)c1c(CN2CCC(N3CCCCC3)CC2)c(-c2ccccc2)nc2c(Cl)c(O)ccc12)c1ccccc1 | 7.43% | 6.81% | 6.04%
26 | CCCCCCCCOc1ccc(N2C(N)=NC(N)=NC2(C)C)cc1 | 2.56% | 3.69% | -0.03%
27 | CN1CCCN(Cc2cccc(-c3cccc(NS(=O)(=O)c4cccc5cccnc45)c3)c2)CC1 | 10.4% | 10.8% | 2.53%
28 | O=C(Nc1ccc(Cl)cc1)N[C@H]1CCN(Cc2ccc(OCCCN3CCCCC3)cc2)C1 | -0.92% | 1.45% | 0.1%
29 | Nc1nc(N)c2c(ccc3c2ccn3CCCF)n1 | 1.79% | 5.24% | 0.69%
30 | CCc1cn(C)c2c(N3CCCC3=O)cc(C(=O)N[C@@H](Cc3ccccc3)[C@H](O)CNCc3cccc(OC)c3)cc12 | 2.48% | 2.2% | 2.88%
31 | Cc1ccc(CNC(=O)[C@H](CCCN)Nc2nc(NCC3CCCCC3)ncc2C)cc1 | 3.55% | 2.8% | 2.97%
32 | O=C(Nc1ccc(-c2cccc(-c3nc4cc(C(F)(F)F)ccc4[nH]3)c2)cc1)c1ccc(=O)[nH]n1 | 3.7% | 2.75% | 2.97%
